Results on 39 compounds are retold here after PubChem BioAssay (Tox21).

Molecules are shown by their SMILES. Several values for one entry are separate records, joined by “and”; a condition that tells them apart may be missing. Equal values may be shown once. Results filed as inconclusive are left out. Unmarked numbers belong to inactive results. Activity calls are given as the source filed them. The call rests on the fitted dose curve; in most records, active means well fitted cell-killing curve with a large enough effect in the repeat runs; inconclusive means weak or mixed curves, or effect the other way; inactive means no such curve, though single readings can be large or run the other way.
On the % scale 0 is the no-effect control and ±100 the full control effect; potency means the concentration at half of the fitted maximal effect.

A short description of the assay: qHTS assay to identify small molecule agonists of the RXR signaling pathway - cell viability counter screen (AID 1159529). Further: nearly all actives have a fitted effect of over 50% in size. The note with it: RXR-alpha-bla HEK293T viability, CellTiter-Glo, 16 h; series mostly up to 76.8 µM; activity change, negative = cytotoxicity: at the top concentration. An outline of the steps: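 Luminescence from CellTiter-Glo (30 min, RT) measured viability in the same wells as the beta-lactamase reporter readout. Cells: GeneBLAzer RXR-alpha HEK 293T, 2% charcoal-stripped FBS. Compound exposure 16 hr, 37 C.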
For the compound `CC#C[C@]1(O)CC[C@H]2[C@@H]3C[C@H](C)C4=CC(=O)CC[C@]4(C)[C@H]3CC[C@@]21C`, the “activity change, negative = cytotoxicity” value was -13.2% [at 35.3 µM].
On the same count and under the same terms, in the case of `CN` it was 3.59%; in that of `BrCCCBr`, 0.134%.
Still for that read-out and setting: under `CC(C)C(Nc1ccc(C(F)(F)F)cc1Cl)C(=O)OC(C#N)c1cccc(Oc2ccccc2)c1` (centres undefined) stands -14.6%; under `CN1C2CCC(C)(C)C1CC(OC(=O)C(O)(c1cccs1)c1cccs1)C2` (centres undefined), -15.8% [at 35.3 µM].
Regarding `C[C@]12CC[C@H]3[C@@H](CCC4=CC(=O)CC[C@@H]43)[C@@H]1CC[C@@H]2OC(=O)CCc1ccco1`, the Potency was 23.9 µM (active).
`[O]=[Cr][O][Cr]=[O]`: the “activity change, negative = cytotoxicity” value was -5.52%.
As to `Oc1cccc(Cl)c1Cl`, the Potency is 49.2 µM (active).
For the compound `CNC(=O)CSP(=O)(OC)OC`, the “activity change, negative = cytotoxicity” value is 0.776%.
For `CCNS(=O)(=O)C(F)(F)C(F)(F)C(F)(F)C(F)(F)C(F)(F)C(F)(F)C(F)(F)C(F)(F)F`, the “activity change, negative = cytotoxicity” value is -21.1%.
Still for that read-out and setting: under `CN1C(=O)[C@@H](NC(=O)c2cc3ccccc3[nH]2)N=C(c2ccccc2)c2ccccc21` stands -0.592% [at 35.3 µM]; under `ClSC(Cl)(Cl)Cl`, 1.03%.
For the compound `CCCCCCCCCCCCCCn1cc[n+](C)c1`, the Potency is 19.5 µM (active).
With `COc1ccc2c3c1O[C@H]1[C@H](O)CC[C@H]4[C@@H](C2)N(C)CC[C@@]341`, the “activity change, negative = cytotoxicity” value was -0.998%.
Take `CC(Cl)CCl` (centres undefined): the “activity change, negative = cytotoxicity” value was 1.22%.
Same read-out and setting: in the case of `Cc1ccn2nc(S(=O)(=O)Nc3c(F)cccc3F)nc2n1` it was 2.21%.
For `C[C@H]1[C@H](c2ccc(Cl)cc2)SC(=O)N1C(=O)NC1CCCCC1`, the “activity change, negative = cytotoxicity” value is -26.2%.
Still for that read-out and setting: in the case of `Oc1ccc2[nH]cc(CCCCN3CC=C(c4ccccc4)CC3)c2c1` it was -3.39% [at 35.3 µM]; in that of `CC(C)=CCN1CC[C@@]2(C)c3cc(O)ccc3C[C@@H]1[C@@H]2C`, -6.41%; in that of `Oc1ccc([C@H]2CNCc3c2ccc(O)c3O)cc1O`, -3.46% [at 35.3 µM].
As to `[Cl][Hg][c]1ccccc1`, the Potency was 1.23 µM (active).
Turning to `O=C(N[C@H]1N=C(c2ccccc2F)c2cccc3c2N(CC3)C1=O)c1cc2ccccc2[nH]1`, the “activity change, negative = cytotoxicity” value is -12.7% [at 35.3 µM].
The same measure, in the same setting: under `CC1(C)C(C=C(Cl)Cl)C1C(=O)OC(C#N)c1ccc(F)c(Oc2ccccc2)c1` (centres undefined) stands -9.02%; under `COC(=O)c1ccccc1S(=O)(=O)NC(=O)Nc1nc(C)nc(OC)n1`, 1.24%; under `O=Cc1ccccc1`, 6.9%.
On the same count and under the same terms, under `CC(C)c1c(CN(C)C(C)Cc2ccccc2)n(C)n(-c2ccccc2)c1=O` (centres undefined) stands 0.539% [at 35.3 µM]; under `O=C(Nc1ccc(F)cc1F)c1cccnc1Oc1cccc(C(F)(F)F)c1`, -0.0559%; under `O=C(N[C@@H]1N=C(c2ccccc2F)c2cccc3c2N(CC3)C1=O)c1cc2ccccc2[nH]1`, -17.7% [at 35.3 µM].
In the case of `O=C1C2(Cl)C3(Cl)C4(Cl)C(Cl)(Cl)C5(Cl)C3(Cl)C1(Cl)C5(Cl)C24Cl` (centres undefined), the Potency was 24.1 µM (active) and 41.8 µM (active).
Still for that read-out and setting: under `Nc1ccccc1-c1ccccc1` stands 21.7 µM (active).
In the case of `CN1[C@@H]2CC[C@H]1CC(O)C2` (some centres undefined), the “activity change, negative = cytotoxicity” value is 4.6%.
As for `C[C@]12C/C(=C/O)C(=O)C[C@@H]1CC[C@@H]1[C@@H]2CC[C@@]2(C)[C@H]1CC[C@]2(C)O`, the Potency is 24.8 µM (active).
Consider `Nc1nc(N)c(N)c(N)n1`, for which the “activity change, negative = cytotoxicity” value was -7.92%.
With `C=CC(=O)[O][Sn]([CH2]CCC)([CH2]CCC)[CH2]CCC`, the Potency was 1.38 µM (active).
For `c1ccc2c(c1)cc1ccc3cccc4ccc2c1c34`, the “activity change, negative = cytotoxicity” value is -16.1%.
As for `FC(F)C(F)(F)OCC(Cn1cncn1)c1ccc(Cl)cc1Cl` (centres undefined), the Potency is 48.7 µM (active).
For the compound `ClC(Cl)C(Cl)(Cl)Cl`, the “activity change, negative = cytotoxicity” value is 5.03%.
Same read-out and setting: in the case of `Brc1cccc(-c2ccccc2)c1` it was -14.5%; in that of `O=[N+]([O-])c1ccc(Cl)c(Cl)c1Cl`, -0.128%.
